High-throughput results deposited in PubChem by several laboratories.
rCAG binder: r(CAG) repeat RNA binding; hit rate 1.3% among 370,000; TO-PRO-1 dye displacement fluorescence; AID 651821; inhibition, % at 3 µM;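 active means inhibition above the plate cutoff, the mean of all test compounds on that plate plus 3 SD, cut at about 35% in these data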;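 further: 0% = DMSO alone and 100% = 100 µM mitoxantrone as full dye displacement; higher means more dye released from RNA so lower well fluorescence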
A3G deaminase: APOBEC3G (human) deaminase inhibition; Q9HC16; recombinant A3G, ssDNA deamination FAM/TAMRA fluorescence; inhibition, % at 20 µM; hit rate 0.28% among 330,000;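 active means inhibition of at least 40% at 20 µM, with no more than 30% in the related APOBEC3A deaminase screen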;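 further: plate controls were DMSO wells with A3G for no effect and wells lacking A3G enzyme for full effect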
aDG glyco up: increases alpha dystroglycan glycosylation. activation, % at 10 µM. Pro5-aDG cells, alpha-DG glycosylation AlphaScreen (IIH6); 0% Pro5, 100% B10-LARGE cell signal. hit rate 0.22% among 360,000;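 active means activation of at least 8% versus controls, or a plate z-score of at least 8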;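 further: Pro5 are CHO cells carrying HIG-tagged alpha-DG that lacks glycosylation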
A3A deaminase: inhibitors of human APOBEC3A DNA deaminase | hit rate 0.41% among 330,000 | recombinant A3A, FAM/TAMRA ssDNA deamination fluorescence | P31941 | inhibition, % at 20 µM | AID 493011;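 active means at least 40% inhibition at 20 µM here, with at most 30% in a related deaminase screen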;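 further: plate controls were A3A with DMSO for no effect and wells lacking A3A enzyme for full effect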
Target sequence (P31941 whole entry, looked up): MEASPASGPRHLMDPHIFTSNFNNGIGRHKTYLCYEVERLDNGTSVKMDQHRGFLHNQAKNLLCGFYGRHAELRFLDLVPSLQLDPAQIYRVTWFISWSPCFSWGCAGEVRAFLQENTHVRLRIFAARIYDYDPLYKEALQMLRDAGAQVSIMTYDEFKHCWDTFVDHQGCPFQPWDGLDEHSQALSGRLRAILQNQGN
PHOSPHO1 inh: inhibitors of human PHOSPHO1 phosphatase. recombinant PHOSPHO1, absorbance phosphatase assay. AID 1565. inhibition, % at 13.3 µM. hit rate 1.1% among 290,000; in the data active means inhibition above about 60%
Target sequence (Q8TCT1 whole entry, looked up): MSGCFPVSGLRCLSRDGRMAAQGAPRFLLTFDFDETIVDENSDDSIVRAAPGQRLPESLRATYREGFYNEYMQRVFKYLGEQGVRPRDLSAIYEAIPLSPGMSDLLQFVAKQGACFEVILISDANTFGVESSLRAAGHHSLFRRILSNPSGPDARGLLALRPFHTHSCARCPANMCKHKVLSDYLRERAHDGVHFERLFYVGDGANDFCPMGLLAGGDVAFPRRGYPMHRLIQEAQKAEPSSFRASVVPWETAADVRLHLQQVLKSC
ALR H2O2 inh: blocks human ALR sulfhydryl oxidase activity; P55789; purified ALR, DTT oxidation, H2O2 HRP-luminol luminescence; inhibition, % (test concentration not listed); hit rate 3.8% among 290,000; AID 485317;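 active means mean replicate inhibition above about 79%, with every replicate also reaching it, limit read from the data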
* marks the source's active call; other numbers are inactive results; . = no result given. Sampled rows, rich in hits. Any-hit rate of the full collection: about 5.4%.

SMILES | rCAG binder | A3G deaminase | aDG glyco up | A3A deaminase | PHOSPHO1 inh | ALR H2O2 inh
Cc1cc(N2C(=O)C(O)=C(C(=O)c3cc4ccccc4o3)C2c2ccc(Br)cc2)no1 (configuration not stated) | 34 | -7 | 0 | -8 | -10 | .
CN(C)[C@@H]1C(=O)C(C(=O)NCN2CCCC2)=C(O)[C@@]2(O)C(=O)C3=C(O)c4c(O)cccc4[C@@](C)(O)C3CC12 (some centres not stated) | . | . | . | . | 1 | .
Cc1ccc(-n2nc(-c3ccc(N)cc3)cc2N)cc1 | 11 | -8 | 0 | -2 | -3 | 98*
CCCC1NC(=O)c2cc3ccccc3cc2-n2c1nc1ccc(C)cc1c2=O (configuration not stated) | 5 | . | 0 | . | . | .
O=C(COc1ccc(Cl)cc1Cl)NC(=S)N1CCCc2ccccc21 | 3 | 21 | 0 | 0 | 33 | 98*
Cc1ccc(-c2nc(CS(=O)CC(=O)NCc3ccc4c(c3)OCO4)c(C)o2)cc1 (configuration not stated) | . | -5 | 1 | -4 | -19 | 99*
N#Cc1c(N)sc(=S)c2c1CCN(Cc1ccccc1)C2 | . | 53* | . | -2 | 47 | .
Oc1ccc(N2CCN(c3nnnn3-c3ccccc3)CC2)cc1 | 1 | 21 | 0 | 0 | -6 | 99*
O=C(O)c1ccc(C=NNC(=O)c2ccccc2NS(=O)(=O)c2cccs2)cc1 | 17 | -3 | 0 | -1 | . | 5
COc1cc(F)ccc1-c1cc(C(=O)Nc2ccc(NC(C)=O)cc2)[nH]n1 | 3 | . | 0 | . | . | .
S=c1[nH]nc(CCc2ccc(Cl)cc2)o1 | 1 | 1 | 0 | -2 | 21 | 38
COc1ccc(-c2nc(CSCC(=O)NCCCN3CCCC3=O)c(C)o2)cc1OC | -4 | -1 | 1 | -6 | 44 | 98*
CCc1ccccc1NC(=O)c1sc2nc(C)cc(C)c2c1N | 0 | -6 | 0 | -5 | 30 | .
FC(F)(F)c1ccc2c(c1)NCC1CCCN21 (configuration not stated) | -2 | -13 | 0 | -7 | 15 | 98*
C[C@H]1COc2cccc(NCCO)c2S(=O)(=O)N1 | 2 | . | . | . | . | .
O=C1CCCC2=C1C(c1ccc(O)c(O)c1)Nc1ccc3ncccc3c12 (configuration not stated) | 9 | 13 | 0 | 12 | 43 | 99*
Cc1ccc(COc2ccsc2-c2n[nH]c(=S)n2C)cc1 | 4 | 17 | 0 | -2 | 107* | 5
Cc1cccc(-c2cccc3c4c([nH]c23)[C@@H]2C[C@H](N(C)C(=O)OCc3ccccc3)[C@H]([C@H](C)O)CN2CC4)c1 | 8 | . | . | . | . | .
CN1C(=O)C(=O)/C(=C(/O)c2ccccc2)C1c1ccccc1 (configuration not stated) | 0 | -9 | 0 | -5 | . | 2
Cc1cc(OCc2cc(C(=O)NCc3csc(C(C)C)n3)no2)cc(C)c1Cl | -1 | 1 | 0 | 1 | 68* | -4
O=C(NCc1ccccc1)OCCCN1C(=O)CCC12CCCCC2 | 0 | . | . | . | . | .
Cn1c(=O)oc2cc(S(=O)(=O)N3CCN(Cc4ccc5c(c4)OCO5)CC3)ccc21 | -2 | -4 | 0 | 2 | 72* | -8
Cc1ccc(C)n1-c1ccc(-c2nnco2)cc1 | . | 3 | 0 | 3 | 4 | -2
C=CCn1c(COc2ccc(F)cc2)nnc1SCC(=O)NC1CC1 | -2 | -4 | 0 | 0 | . | 33
CCOC(=O)C(CC)(CCC(=O)O)c1csc(Nc2ccc(C)cc2)n1 (configuration not stated) | 9 | -3 | 0 | -2 | 33 | 99*
SMILES | rCAG binder | A3G deaminase | aDG glyco up | A3A deaminase | PHOSPHO1 inh | ALR H2O2 inh
COc1ccc(NC2CCCN(C(=O)CCc3scnc3C)C2)cc1 (configuration not stated) | -3 | 0 | 0 | 2 | 23 | 99*
CC[C@H](CCCCCC#N)CCC(=O)N(c1ccccc1)c1ccccc1 | -2 | . | . | . | . | .
Cc1ccc(C(=O)CSC2=C(C#N)C(c3ccco3)C3=C(CC(C)(C)CC3=O)N2)cc1 (configuration not stated) | 11 | -4 | 0 | -3 | 76* | -13
C[C@H]1C2CC(OC(=O)NCc3ccccc3)C(C2)[C@H]2CCCCN21 (some centres not stated) | 4 | . | . | . | . | .
O=C(CSc1nnnn1-c1cccc2ccccc12)Nc1ccc(N2CCOCC2)c(Cl)c1 | 3 | 4 | 0 | 4 | 0 | -12
COC(=O)[C@H]1C[C@@]2(C)c3ccccc3N(S(=O)(=O)c3ccccc3)[C@H]2N1 | 5 | . | . | . | . | .
Oc1c(C=Nc2ccccc2Cl)[nH]c2ccccc12 | -2 | 1 | 0 | 1 | 63* | -10
Cc1cc(C)nc(SCc2csc(N)n2)n1 | 1 | -6 | 0 | 0 | 84* | .
